Results reported in ChEMBL document CHEMBL3988442, “University of Dundee, Small-Polar-MMV Screening Library” (2021).
Several values for one entry are separate records, joined by “and”; a condition that tells them apart may be missing. Identical values can stand only once. In all, about 34,000 compounds went through this assay and about 290 (0.85%) showed an effect of 50% or more. The sample holds strong results, similar compounds and a random draw of the others, so the mix is not that of the screen.

System: Plasmodium falciparum
Assay: Plasmodium falciparum sporozoite viability assay
Type: functional, organism-based
Parameters: scale not given: in the data most compounds retested in dose-response had high values

| Compound | Percent Effect [%] | Percent Effect (10 mM as filed; unlikely as a test dose) |
| --- | --- | --- |
| Cc1cc(C)n(CC2CCCN2CCS(C)(=O)=O)n1 (stereo not given) | 6.268 | – |
| O=C(Nc1cc(CCC2CCN(CCO)CC2)ccn1)c1ccccn1 | – | 45.19% and 58.77% and 35.89% |
| Cc1ncc2c(n1)CN(Cc1nnc(-c3occc3C)o1)CC2 | – | 65.26% and 48.37% and 69.52% |
| Cn1ccnc1C(=O)N[C@@H]1CN(Cc2ccoc2)[C@@H]2CCCO[C@@H]21.O=C(O)C(F)(F)F | 4.904 | – |
| Cc1ccc(Nc2nccc(C3CN(C(C)C)C3)n2)nc1 | 10.21 | – |
| CCC(=O)Nc1ccc(N2CCC(OC)CC2)c(C(F)(F)F)c1 | 1.93 | – |
| Cc1cn2c(n1)C(CNCC1=Cc3ccccc3OC1)CCC2 (stereo not given) | – | 102.3% and 118.3% and 103.2% |
| Cc1ccc(S(=O)(=O)NC(=O)c2c(C)noc2C(C)C)cc1C | -15.45 | – |
| O=S(=O)(C1CC1)N1CCC2(COCc3cnc(-c4cccnc4)nc32)C1 (stereo not given) | 9.968 | – |
| Cc1cc(CN2CCCC(c3cc(C(F)(F)F)[nH]n3)C2)no1 (stereo not given) | 9.793 | – |
| CN(C)C(=O)CN1CCCC1c1nccnc1Nc1ccccn1 (stereo not given) | -3.467 | – |
| Cc1cc(C(F)(F)F)nc(C2CCN(C(=O)CO)CC2)n1 | -4.597 | – |
| CN1CCOC(CNC(=O)CCCOc2ccccc2F)C1 (stereo not given) | – | 51.69% and 61.26% and 47.35% |
| c1csc(-c2noc(CN3CCCCC3Cn3cccn3)n2)c1 (stereo not given) | – | 24.36% and 19.77% and 16.14% |
| COC(=O)[C@@H]1CN(C(=O)c2cscn2)C[C@H]1c1ccc(OC)cc1 | 5.827 | – |
| CCc1nccn1CC1CCCN1S(=O)(=O)Cc1ccccc1 (stereo not given) | 3.419 | – |
| Cc1ccc(CN2C[C@@H]3COC[C@H](C(=O)N4CCCCO4)[C@@H]3C2)o1.O=C(O)C(F)(F)F | – | -11.42% and -12.39% and -13.97% |
| COc1cccc(OCC2CCCN(C3CCN(C(C)=O)CC3)C2)c1 (stereo not given) | – | -11.14% and -12.8% and -12.12% |
| CC1CCCN(C(=O)C2CCN(c3snc4ccccc34)CC2)C1 (stereo not given) | 6.864 | – |
| O=C(O)C(F)(F)F.O=c1ccc2c(n1CC1CC1)CCC(NCc1cccs1)C2 (stereo not given) | 4.557 | – |
| CC(C)(C)n1ncc2c1CCCC2NCc1cccc2c1OCO2 (stereo not given) | – | 74.58% and 37.95% and 70.91% |
| Cn1cnc2c1CCN(CCOc1ccc(C#N)cc1)C2 | 2.022 | – |
| NC(=O)Cn1cc(NC(=O)N2CCCC(O)C2)cn1 (stereo not given) | 9.794 | – |
| COc1cccc(Nc2nc(N3CCCC3)nc3c2CNCC3)c1.Cl | 4.348 | – |
| O=C1CCCN1Cc1nnc2n1CCN(Cc1ccco1)C2 | 15.42 | – |
